{
  "source": "PubChem BioAssay (Tox21)",
  "note": "Values without a mark were called inactive. Where a call stands in place of a potency, no number is given. The source made the active and inactive calls. Calls follow the shape of the full dose curve. Potency is read from the fitted curve at half-maximal effect.",
  "data": [
    {"biological_target": "Acetylcholinesterase (Homo sapiens) (UniProt P22303)", "sequence (P22303 whole entry, looked up)": "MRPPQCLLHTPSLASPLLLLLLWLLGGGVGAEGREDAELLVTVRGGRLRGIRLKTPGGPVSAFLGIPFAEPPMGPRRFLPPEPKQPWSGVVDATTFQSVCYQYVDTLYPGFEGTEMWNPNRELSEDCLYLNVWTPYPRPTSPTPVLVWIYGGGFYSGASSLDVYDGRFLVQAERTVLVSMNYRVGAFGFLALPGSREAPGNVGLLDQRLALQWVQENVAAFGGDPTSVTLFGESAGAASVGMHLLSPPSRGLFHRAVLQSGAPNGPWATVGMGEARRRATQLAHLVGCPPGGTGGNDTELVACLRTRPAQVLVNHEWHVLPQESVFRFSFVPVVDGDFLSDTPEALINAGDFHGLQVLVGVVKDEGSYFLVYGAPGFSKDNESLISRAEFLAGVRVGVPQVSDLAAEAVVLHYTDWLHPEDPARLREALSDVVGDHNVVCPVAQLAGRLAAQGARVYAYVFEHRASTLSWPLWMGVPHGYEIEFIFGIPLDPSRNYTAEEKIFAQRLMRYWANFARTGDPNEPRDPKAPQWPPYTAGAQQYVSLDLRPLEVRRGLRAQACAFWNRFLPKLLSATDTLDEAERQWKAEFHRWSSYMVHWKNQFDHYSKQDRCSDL", "test": "Acetylcholinesterase (AChE) small molecule antagonists: enzyme-based qHTS assay (AID 1347397); also: nearly all actives have a fitted effect of over 55% in size", "conditions": "Potency: AChE enzyme activity inhibition; outcome: AChE enzyme activity inhibition; series mostly up to 115 µM", "excerpt": "National Center for Advancing Translational Sciences [NCATS]\nDivision of Preclinical Innovation [DPI]\nU.S. Environmental Protection Agency [EPA]\nNational Institutes of Environmental Health Sciences [NIEHS]\nNational Toxicology Program [NTP]\nU.S. Food and Drug Administration [FDA]\nAcetylcholinesterase (AChE) is the primary cholinesterase in the body that hydrolyzes a key neurotransmitter, acetylcholine. Inhibition of AChE activity can lead to neurotoxicity. The known inhibitors include organophosphorous pesticides (OP), chemical warfare agents, drugs, and various phytochemicals.\nAn enzyme-based assay with the recombinant human AChE and Amplite Colormetric acetylcholinesterase assay kit (AAT Bioquest, Sunnyvale, CA) was used to evaluate the chemicals in the Tox21 10K library that inhibit AChE activity. The assay uses 5, 5-dithiobis-(2-nitrobenzoic acid) (DTNB) to quantify the thiocholine produced from the hydrolysis of acetylthiocholine by AChE.\nTox21 Assay Protocol Summary:\nFor the enzyme-based AChE assay, recombinant human AChE (50 mU/mL) in 4 uL/well was dispensed into black, clear-bottom 1536-well plates using a Multidrop Combi dispenser (Thermo Scientific, MA). Then, 23 nL of compound or DMSO (vehicle control) was transferred into the assay plates by a Pintool Station (Wako Automation, CA). The plates were incubated for 30 min at room temperature, followed by the addition of 4 uL of colorimetric detection cocktail solution (DTNB, acetylthiocholine) into each well using a Flying Reagent Dispenser (Beckman Coulter, CA) and then 10 min incubation at room temperature.", "values": [
      {"smiles": "CON(C)C(=O)Nc1ccc(Br)cc1", "Potency": "inactive"},
      {"smiles": "COc1cc(CCN)cc(OC)c1OC", "Potency": "inactive"},
      {"smiles": "C[C@H]1CCCC(=O)CCC/C=C/c2cc(O)cc(O)c2C(=O)O1", "Potency": "inactive"},
      {"smiles": "CCOP(=S)(OCC)SCCl", "Potency": "inactive"},
      {"smiles": "O=C(O)C(Cl)Br", "note": "(stereo not given)", "Potency": "inactive"},
      {"smiles": "O=C(O)C(F)(F)C(F)(F)C(F)(F)C(F)(F)C(F)(F)C(F)(F)F", "Potency": "inactive"},
      {"smiles": "NC1(c2ccccc2)CCCCC1", "Potency": "inactive"},
      {"smiles": "CCCCOC(C)=O", "Potency": "inactive"},
      {"smiles": "COc1ccc(CN2CCNCC2)c(OC)c1OC", "Potency": "inactive"},
      {"smiles": "COC(=O)c1ccccc1CS(=O)(=O)NC(=O)Nc1nc(OC)cc(OC)n1", "Potency": "inactive"},
      {"smiles": "CC(C)C(C)(N)C#N", "note": "(stereo not given)", "Potency": "inactive"},
      {"smiles": "O=P(O)(O)CN(CP(=O)(O)O)CP(=O)(O)O", "Potency": "inactive"},
      {"smiles": "O=C(O)C(Br)(Br)Br", "Potency": "inactive"},
      {"smiles": "NCCOS(=O)(=O)O", "Potency": "inactive"},
      {"smiles": "O=P(O)(O)c1ccccc1", "Potency": "inactive"},
      {"smiles": "CCN[C@@H](C)Cc1cccc(C(F)(F)F)c1", "Potency": "inactive"},
      {"smiles": "C=C(Cl)CCl", "Potency": "inactive"},
      {"smiles": "CN(C)CCc1c[nH]c2cccc(OP(=O)(O)O)c12", "Potency": "inactive"},
      {"smiles": "ClCOCCl", "Potency": "inactive"},
      {"smiles": "CCN(CC)C1CCCCC1", "Potency": "inactive"},
      {"smiles": "CCCCCCCC(=O)Cl", "Potency": "inactive"},
      {"smiles": "CCCCCCC(=O)CCCCCC/C=C/C[C@@H](O)[C@H](O)[C@@](N)(CO)C(=O)O", "activity change, negative = inhibition": "0.415% [at 23.6 µM]"},
      {"smiles": "CCNP(=S)(OC)O/C(C)=C/C(=O)OC(C)C", "note": "(stereo not given)", "Potency": "inactive"},
      {"smiles": "Clc1ccc(C(Cl)(Cl)Cl)cn1", "Potency": "inactive"},
      {"smiles": "ClCCN1CCCC1", "Potency": "inactive"},
      {"smiles": "Oc1ccc(Cc2ccc(O)cc2)cc1", "Potency": "inactive"},
      {"smiles": "CCCCCCCCSC(=O)Oc1cc(Cl)nnc1-c1ccccc1", "Potency": "inactive"},
      {"smiles": "CC(Cc1ccccc1)NCCn1cnc2c1c(=O)n(C)c(=O)n2C", "note": "(stereo not given)", "Potency": "inactive"},
      {"smiles": "CC(C)(C1CCC(O)CC1)C1CCC(O)CC1", "note": "(stereo not given)", "Potency": "inactive"},
      {"smiles": "C/C(=N\\NC(=O)Nc1cc(F)cc(F)c1)c1ncccc1C(=O)O", "Potency": "inactive"},
      {"smiles": "Cn1c(CCCC(=O)O)nc2cc(N(CCCl)CCCl)ccc21", "Potency": "inactive"},
      {"smiles": "NNCc1ccccc1", "Potency": "inactive"},
      {"smiles": "CCOC(=O)COc1ccc(Cl)cc1Cl", "Potency": "inactive"},
      {"smiles": "CNC(=O)O/N=C(/CSC)C(C)(C)C", "Potency": "1000 nM (active)"},
      {"smiles": "CS(=O)(=O)Cl", "Potency": "inactive"},
      {"smiles": "CCOP(=O)(CN(CCO)CCO)OCC", "Potency": "inactive"},
      {"smiles": "CC(C)[C@]12CC(=O)[C@H](C)[C@H]1C2", "Potency": "inactive"},
      {"smiles": "O=CCCl", "Potency": "inactive"},
      {"smiles": "CCCOC(=O)c1cncn1C(C)c1ccccc1", "note": "(stereo not given)", "Potency": "inactive"},
      {"smiles": "O=C(O)CBr", "Potency": "inactive"}
    ]}
  ]
}
